In PubChem BioAssay (NCI):
“And” between values parts separate entries of the source, which are not always exact repeats. Equal entries are not always repeated. About 83,000 compounds went through this panel and 20% of them were active in at least one assay; those are over-represented in the sample as a whole.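 48-hour exposure, single concentration, 96-well plates; percent growth endpoint where 0 means no net growth. Active: below 10.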 The source made the active and inactive calls.

How the values were obtained:
Assay in all cases: NCI-60 one-dose screen, 48 h (100 = growth as untreated, 0 = no growth, -100 = all killed)
Conditions in all cases: 10 µM unless noted
SK-MEL-2 melanoma = system: SK-MEL-2 melanoma
EKVX NSCLC = system: EKVX NSCLC
SN12C renal = system: SN12C renal
UO-31 renal = system: UO-31 renal
TK-10 renal = system: TK-10 renal
ACHN renal = system: ACHN renal
CAKI-1 renal = system: CAKI-1 renal
A498 renal = system: A498 renal
CCRF-CEM leukemia = system: CCRF-CEM leukemia
MOLT-4 leukemia = system: MOLT-4 leukemia

Measured: growth

CNC(=O)N/N=C/c1ccc([N+](=O)[O-])o1
inactive: SK-MEL-2 melanoma 97.1% | EKVX NSCLC 107% | SN12C renal 90.7% | UO-31 renal 90.5% | TK-10 renal 111% | ACHN renal 106% | CAKI-1 renal 114% | A498 renal 102% | CCRF-CEM leukemia 96.8% | MOLT-4 leukemia 82.7%

C[N+](C)=c1ccc2nc3c(cc(NCCCNc4cc5oc6cc(=[N+](C)C)ccc-6nc5c5ccccc45)c4ccccc43)oc-2c1
inactive: SK-MEL-2 melanoma 90.4% | EKVX NSCLC 45.6% | UO-31 renal 45.1% | TK-10 renal 115% | ACHN renal 25.3% | CAKI-1 renal 53.8% | A498 renal 109% | CCRF-CEM leukemia 11.3%
active: SN12C renal -25.5% | MOLT-4 leukemia 5.25%

CCC(CCCN(CC)CCc1ccccc1)OC(=O)c1cc(OC)c(OC)c(OC)c1 (centres undefined)
inactive: SK-MEL-2 melanoma 95.6% | EKVX NSCLC 83.8% | SN12C renal 90.2% | UO-31 renal 69.8% | TK-10 renal 72.6% | ACHN renal 82.8% | CAKI-1 renal 89.7% | A498 renal 60.2% | CCRF-CEM leukemia 98.6% | MOLT-4 leukemia 87.1%

CCOC(=O)c1c(C)[nH]c(CO)c1C
inactive: SK-MEL-2 melanoma 101% | EKVX NSCLC 79.1% | SN12C renal 95.2% | UO-31 renal 92.5% | TK-10 renal 106% | ACHN renal 107% | CAKI-1 renal 101% | A498 renal 107% | CCRF-CEM leukemia 98.2% | MOLT-4 leukemia 96.6%

CCCCCCCCCCCCCCCCCCOP(=O)([O-])OC1CC[N+](C)(C)CC1
active: SK-MEL-2 melanoma -14.6% | UO-31 renal -5.55% and -40.1% | TK-10 renal -79.1% and -93.8% | CAKI-1 renal -9.45% and -42.7% | A498 renal -21.6% and -25.3% | CCRF-CEM leukemia -2.22% and -53% | MOLT-4 leukemia -44.9% and -49.8%
inactive: EKVX NSCLC 36.3% and 41.5% | SN12C renal 19.9% and 24.9% | ACHN renal 28.6% and 23.9%

O=C(O)c1ccc2c3c(ncnc13)-c1ccccc1C2=O
inactive: SK-MEL-2 melanoma 88.4% | EKVX NSCLC 103% | SN12C renal 48.7% | UO-31 renal 62.7% | TK-10 renal 120% | ACHN renal 73.8% | CAKI-1 renal 111% | CCRF-CEM leukemia 77.9% | MOLT-4 leukemia 96.3%
active: A498 renal -2.38%

Cc1c2ccccc2c(C)c2c1ccc1ccccc12
inactive: SK-MEL-2 melanoma 98.6% | EKVX NSCLC 88.7% | SN12C renal 94.3% | UO-31 renal 80.3% | TK-10 renal 111% | ACHN renal 97.2% | CAKI-1 renal 89% | A498 renal 81.1% | CCRF-CEM leukemia 88.9% | MOLT-4 leukemia 71.1%

N#CSCC(=O)c1ccc(Cl)cc1
inactive: SK-MEL-2 melanoma 80.8% | EKVX NSCLC 82.6% | SN12C renal 33.6% | UO-31 renal 28.3% | TK-10 renal 82.7% | ACHN renal 52% | CAKI-1 renal 31.8% | A498 renal 83.7% | CCRF-CEM leukemia 52.5% | MOLT-4 leukemia 65.4%

Oc1c(Cl)cc(Cl)c2cccnc12
inactive: SK-MEL-2 melanoma 80% and 60.3% | EKVX NSCLC 58.9% and 51.5% | SN12C renal 57.3% | UO-31 renal 42.8% and 24.9% | TK-10 renal 53% and 107% | ACHN renal 42% | CAKI-1 renal 46.3% and 51.3% | A498 renal 67.6% and 66.6% | CCRF-CEM leukemia 31% and 36.4% | MOLT-4 leukemia 37.1% and 35.7%

O=C(Nc1ccccc1)c1cc(Cl)ccc1O
active: SK-MEL-2 melanoma -6.3% | A498 renal -4.6%
inactive: EKVX NSCLC 88.2% | SN12C renal 61.8% | UO-31 renal 49.7% | TK-10 renal 53.5% | ACHN renal 57.3% | CAKI-1 renal 49.6% | CCRF-CEM leukemia 68% | MOLT-4 leukemia 77.2%

CCCCCCCCCCCCCCCCOP(=O)([O-])OCC[N+](C)(C)C
inactive: SK-MEL-2 melanoma 56.8% | EKVX NSCLC 46.9% | SN12C renal 34.2% | UO-31 renal 19.3% | ACHN renal 36.4% | CAKI-1 renal 16.5%
active: TK-10 renal -70.3% | A498 renal 3.51% | MOLT-4 leukemia -19.9%

O=C(/C=C\c1cc(Br)ccc1O)/C=C/c1cc(Br)ccc1O
active: SK-MEL-2 melanoma -63.1% | EKVX NSCLC 8.88% | SN12C renal -55.4% | UO-31 renal -72.9% | TK-10 renal -20% | ACHN renal -59.8% | CAKI-1 renal -2.63% | A498 renal -70.1% | MOLT-4 leukemia 0.164%

O=C(CC1(O)C(=O)Nc2c(Cl)ccc(Cl)c21)c1ccc(Cl)cc1Cl (centres undefined)
inactive: SK-MEL-2 melanoma 98.9% | EKVX NSCLC 85.2% | SN12C renal 104% | UO-31 renal 86.2% | TK-10 renal 105% | ACHN renal 107% | CAKI-1 renal 93.8% | A498 renal 79.7% | MOLT-4 leukemia 106%

C=CCOc1ccc(N=NC(C#N)C#N)cc1
inactive: SK-MEL-2 melanoma 87.3% | EKVX NSCLC 92.6% | SN12C renal 85.7% | UO-31 renal 41.4% | TK-10 renal 62.6% | ACHN renal 36% | CAKI-1 renal 25.6% | A498 renal 76% | CCRF-CEM leukemia 13.6% | MOLT-4 leukemia 19.5%

CCN(CC)CCOc1ccc(-c2nc3cc(Cl)ccc3s2)cc1
inactive: SK-MEL-2 melanoma 80.2% | EKVX NSCLC 57.3% | SN12C renal 36% | ACHN renal 10.3% | CAKI-1 renal 11.9%
active: UO-31 renal -46.7% | TK-10 renal 8.65% | A498 renal -0.459% | CCRF-CEM leukemia 4.45% | MOLT-4 leukemia -79.3%

CC(=O)ON=C1C=CC(=C(C#N)c2ccccc2)C=C1
inactive: SK-MEL-2 melanoma 41.2% | EKVX NSCLC 82.7% | SN12C renal 18% | UO-31 renal 38% | TK-10 renal 21.1% | ACHN renal 14% | CAKI-1 renal 19.9% | A498 renal 102% | CCRF-CEM leukemia 23.5% | MOLT-4 leukemia 40.8%

CCC(=O)Sc1ccccc1C(=O)Nc1ccc(Cl)cc1
inactive: SK-MEL-2 melanoma 133% | EKVX NSCLC 29.5% | SN12C renal 49.5% | UO-31 renal 61.6% | TK-10 renal 69.4% | ACHN renal 73.2% | CAKI-1 renal 31.9% | A498 renal 36.8% | CCRF-CEM leukemia 27.1% | MOLT-4 leukemia 30.9%

C/C=C1\SC(=S)NC1=O
inactive: SK-MEL-2 melanoma 111% | EKVX NSCLC 95.1% | SN12C renal 101% | UO-31 renal 91.6% | TK-10 renal 98.4% | ACHN renal 106% | CAKI-1 renal 99.3% | A498 renal 108% | MOLT-4 leukemia 103%

CCN(CC)CC(C)(C)C(=O)/C=C/c1ccc(Cl)c(Cl)c1
inactive: EKVX NSCLC 28.2%
active: SK-MEL-2 melanoma -33.2% | SN12C renal -43.8% | UO-31 renal -72% | TK-10 renal -34.7% | ACHN renal -42.8% | CAKI-1 renal -32.3% | A498 renal -24.3% | CCRF-CEM leukemia 5.91% | MOLT-4 leukemia 2.21%

CCCCCCCCCCCCCCCCN(CC)CC
active: SK-MEL-2 melanoma -79.9% | EKVX NSCLC -88.5% | SN12C renal -83.5% | UO-31 renal -69.3% | TK-10 renal -89.4% | ACHN renal -57.4% | CAKI-1 renal -81.9% | CCRF-CEM leukemia -13.4% | MOLT-4 leukemia -71.2%
inactive: A498 renal 107%

Cc1ccnc2c1ccc1c(C)ccnc12
active: UO-31 renal -4.12% | MOLT-4 leukemia 3.4%
inactive: SK-MEL-2 melanoma 27.3% | EKVX NSCLC 22.2% | SN12C renal 15.6% | TK-10 renal 25.7% | ACHN renal 11.3% | CAKI-1 renal 16% | A498 renal 19.5%

Oc1c(Cl)c2ccccc2c2ccccc12
inactive: SK-MEL-2 melanoma 96.9% | EKVX NSCLC 117% | SN12C renal 98.5% | UO-31 renal 91.8% | TK-10 renal 84.8% | ACHN renal 100% | A498 renal 122% | CCRF-CEM leukemia 112%

C[n+]1c(/C=C/c2ccc([N+](=O)[O-])cc2)ccc2ccccc21
inactive: SK-MEL-2 melanoma 103% | EKVX NSCLC 62.8% | SN12C renal 102% | UO-31 renal 63.3% | TK-10 renal 112% | ACHN renal 116% | CAKI-1 renal 81.3% | A498 renal 92.4% | MOLT-4 leukemia 90.7%

CNc1ccc(N)cc1
inactive: SK-MEL-2 melanoma 120% | EKVX NSCLC 93.7% | SN12C renal 110% | UO-31 renal 98.2% | TK-10 renal 130% | ACHN renal 92.8% | CAKI-1 renal 91.4% | A498 renal 120% | MOLT-4 leukemia 97.6%

N[C@H](C(=O)O)[C@@H]1CC(Cl)=NO1
inactive: SK-MEL-2 melanoma 46.3% [20 µM] | EKVX NSCLC 23.6% [20 µM] | SN12C renal 19.6% [20 µM] | UO-31 renal 34.8% [20 µM] | TK-10 renal 24.7% [20 µM] | ACHN renal 21.5% [20 µM] | CAKI-1 renal 18.3% [20 µM] | A498 renal 13.6% [20 µM] | MOLT-4 leukemia 23.5% [20 µM]

CN1c2ccccc2C(C)(C)C12C=Cc1cc(O)ccc1O2 (centres undefined)
inactive: SK-MEL-2 melanoma 57.5% | EKVX NSCLC 105% | SN12C renal 48.7% | UO-31 renal 60.6% | TK-10 renal 80.7% | ACHN renal 73.3% | CAKI-1 renal 65.9% | A498 renal 26%
active: MOLT-4 leukemia -17.6%
